Assay [1] can be described thus: blockers of polyQ-driven CASP3 activation – cell-based (AID 1583). Particulars: polyglutamine-induced caspase-3 activation, cell assay; stronger effect = higher value;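 tested at 10 µM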.
The nature of assay [2]: yeast 75Q aggregation reduction – 75Q-TubU reporter (AID 1593). Particulars: Yeast 75Q polyglutamine aggregation reporter.
Assay [3] can be described thus: restoration of touch response, mutant HTT neurons – whole organism, C. elegans mechanosensory neurons, N-terminal huntingtin (AID 1599). Particulars: C. elegans polyQ-huntingtin mechanosensory neurons, stronger effect = higher value.
Assay [4] in a line: blockers of cytochrome c efflux from mitochondria – biochemical, purified mitochondria (AID 1603).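 Further: mouse liver mitochondria challenged with calcium chloride; signal normalized to the plate average as 100%.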 To be noted: stronger effect = lower value.
Assay [5] in a line: polyglutamine aggregate formation blockers (AID 1604). Particulars: polyglutamine-induced protein aggregation inhibition assay; stronger effect = higher value; tested at 2.5 µM.
Assay [6] can be described thus: glutamate transport activators, MN-1 cells, MN-1 cell line (AID 1612).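 Further: tested at 1 µM final; 0% = mean of DMSO vehicle wells on each plate; positive means more glutamate uptake than control and negative means less.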 Particulars: MN-1 motor neuron cells, stronger effect = higher value.
Assay [7] in a line: GFP-Q80 aggregate reduction, neuronal-like cells, cell-based, NGF-treated PC12, GFPQ80 (AID 1614).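 Further: lower means fewer inclusions and 0 means no inclusions at all.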 To be noted: PC12 NGF-treated GFP-polyQ80 inclusion reduction.
Assay [8] can be described thus: 75Q-TubH aggregate inhibition, S. cerevisiae, yeast (AID 1616). Particulars: S. cerevisiae 75Q-TubH polyglutamine aggregation suppression; stronger effect = higher value.
Assay [9] is described as follows: compounds altering circadian rhythm period length – cell-based, LOPAC library, luminescence reporter (AID 2774).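 Further: values are relative to mean of DMSO wells on each plate.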 Particulars: circadian reporter cells, at 7 µM, actives lie on both sides.
The nature of assay [10]: compounds altering viability of human ES cells (AID 493140).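 Further: cells exposed to compounds for four days before counting.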 To be noted: human embryonic stem cell survival screen; stronger effect = higher value.
For assay [11], the target named is 6-phosphogluconate dehydrogenase, decarboxylating (Homo sapiens) (UniProt P52209). Nature of the assay: inhibition of human phosphogluconate dehydrogenase – biochemical, recombinant enzyme, NADPH absorbance, primary screen (AID 1159550;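 active means at least 20% inhibition of 6-phosphogluconate dehydrogenase activity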). To be noted: recombinant 6PGD, NADPH absorbance 341 nm; at 10 µM; stronger effect = higher value.
A short description of assay [12]: EMT-state selective cytotoxicity in co-culture – imaging, PC-3E GFP, TEM4-18 mCherry, primary screen (AID 1345086;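 active means compounds killing one labelled cell type while sparing the other, by normalised counts and ratio limits, not self-fluorescent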;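 on all read-outs here: cells exposed to compound for 72 h before imaging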;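 on red/green cell ratio (normalised): normalised mesenchymal count divided by normalised epithelial count so high means epithelial killing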). Particulars: PC-3E GFP / TEM4-18 mCherry co-culture, imaging cell counts, at 1 µM; for red/green cell ratio (normalised): actives lie on both sides, counts scaled to control wells, 1 = unselective.
A short description of assay [13]: viability loss with induced miR-34 in A549 – imaging, A549 dox-inducible miR-34, nuclei and caspase counts, primary screen (AID 1347080;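 active means compounds whose cell count with miR-34 switched on is under 0.7 times the count with it off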). To be noted: A549 miR-34 inducible, Hoechst nuclei count, 48 h.
Assay [14] is described as follows: blockers of cellular phospholipid synthesis – cell-based, LOPAC library, screen 4, primary screen (AID 1347384). To be noted: animal cells, phospholipid biosynthesis inhibition screen; at 10 µM.
The nature of assay [15]: MELAS cybrid and Rieske KO viability enhancers – cell-based, MELAS cybrids, Rieske KO mouse fibroblasts, CellTiter-Glo, primary screen (AID 1508586;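 active means mean z-score across replicates of 1.96 or higher in either the MELAS or the Rieske mutant cell line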;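 further: z relative to plate mean and SD of compound and empty wells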). To be noted: low glucose. (In ATP-based viability assays light output follows the ATP content of the culture.)
Assay [16] has as its target NAD(+) hydrolase SARM1 (Homo sapiens) (UniProt Q6SZW1). The assay can be described thus: blocking NAD cleavage by SARM1 SAM-TIR – cell lysate, NAD-Glo luminescence (AID 1508614;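 active means compound whose remaining NAD level is above about 45 nM, limit read from the data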). Particulars: SAM-TIR HEK293T lysate NADase, at 1 µM, stronger effect = higher value.
Assay [17] deals with Mitogen-activated protein kinase 7 (Homo sapiens) (UniProt Q13164). The assay can be described thus: Gal4-ERK5 driven luciferase induction – cell-based, HTS, primary screen (AID 1508626;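 active means luciferase signal above three times the same-plate solvent-only control wells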;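 further: luciferase driven by Gal4-ERK5 fusion binding five Gal4 sites before minimal TATA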). To be noted: HeLa Gal4-ERK5 transactivation, 18 h, at 5 µM, stronger effect = higher value.
The nature of assay [18]: galactose survival enhancers in mitochondrial complex I cybrids – cell-based, galactose medium, ATP luminescence, primary screen (AID 1645843;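 active means z-score of at least 1.8 in each of two replicates, scored against plate mean and spread of sample wells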;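 further: positive z means more ATP and so rescue of galactose-driven cybrid death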). Particulars: complex I mutant cybrid cells, 72 h, stronger effect = higher value.
Assay [19] can be described thus: P. berghei load reduction in hepatocytes – cell-based, HepG2, luciferase luminescence, HepG2 viability, primary screen (AID 624349; in the data active means parasite load remaining mostly below about 12%, no sharp cut-off; inactive means mostly above about 10%;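 further: 100% = mean of DMSO negative control wells on the same plate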). To be noted: P. berghei liver stage in HepG2, luciferase luminescence, concentration not given here; parasite load remaining: stronger effect = lower value; viability: measured here: HepG2 viability without parasites.
Where [20] appears, read: measured here: epithelial PC-3E GFP cell survival.
Setting [21] is: measured here: mesenchymal TEM4-18 mCherry cell survival.
The mark [22] stands for this setting: stronger effect = lower value, cell number ratio, induced over uninduced.
[23] abbreviates: measured here: relative caspase fold change +Dox/-Dox.
The mark [24] stands for this setting: measured here: total cells with miR-34 induction, stronger effect = lower value.
Setting [25] is: measured here: total cells without miR-34 induction.
Where [26] appears, read: MELAS cybrid survival, CellTiter-Glo 48 h, stronger effect = higher value.
Setting [27] is: Rieske KO mouse fibroblast survival, CellTiter-Glo 72 h.

Values joined by “and” are separate entries in the source; they are usually repeats but may differ in a detail not shown here. Equal values may be shown once. For some assays here: Results with a measured potency or affinity are listed apart. Active and inactive are the calls of the source. Unless noted, how the calls were made is not given here.

Chain of Mitogen-activated protein kinase 7 (Homo sapiens) (Q13164 whole entry, looked up, the tested form may be a part): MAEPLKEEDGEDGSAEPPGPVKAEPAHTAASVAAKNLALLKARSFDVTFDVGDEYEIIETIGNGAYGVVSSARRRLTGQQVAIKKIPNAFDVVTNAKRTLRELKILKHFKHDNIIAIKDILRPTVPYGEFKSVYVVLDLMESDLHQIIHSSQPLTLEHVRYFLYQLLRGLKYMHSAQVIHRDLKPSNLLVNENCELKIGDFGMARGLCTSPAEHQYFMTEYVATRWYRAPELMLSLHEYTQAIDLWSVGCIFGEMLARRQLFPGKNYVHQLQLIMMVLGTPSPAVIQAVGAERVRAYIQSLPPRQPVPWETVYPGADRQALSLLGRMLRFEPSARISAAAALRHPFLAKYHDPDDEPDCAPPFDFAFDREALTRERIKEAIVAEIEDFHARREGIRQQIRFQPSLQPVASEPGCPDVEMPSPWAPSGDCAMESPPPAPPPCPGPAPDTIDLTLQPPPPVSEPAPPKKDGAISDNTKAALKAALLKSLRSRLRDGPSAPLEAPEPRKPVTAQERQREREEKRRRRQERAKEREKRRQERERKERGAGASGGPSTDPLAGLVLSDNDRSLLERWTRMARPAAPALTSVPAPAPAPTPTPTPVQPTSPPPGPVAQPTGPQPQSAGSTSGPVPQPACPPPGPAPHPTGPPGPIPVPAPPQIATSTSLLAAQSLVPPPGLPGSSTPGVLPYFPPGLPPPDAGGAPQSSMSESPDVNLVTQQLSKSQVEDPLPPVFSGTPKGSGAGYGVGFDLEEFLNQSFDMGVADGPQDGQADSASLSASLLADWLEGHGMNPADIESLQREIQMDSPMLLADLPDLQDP
Chain of 6-phosphogluconate dehydrogenase, decarboxylating (Homo sapiens) (P52209 whole entry, looked up): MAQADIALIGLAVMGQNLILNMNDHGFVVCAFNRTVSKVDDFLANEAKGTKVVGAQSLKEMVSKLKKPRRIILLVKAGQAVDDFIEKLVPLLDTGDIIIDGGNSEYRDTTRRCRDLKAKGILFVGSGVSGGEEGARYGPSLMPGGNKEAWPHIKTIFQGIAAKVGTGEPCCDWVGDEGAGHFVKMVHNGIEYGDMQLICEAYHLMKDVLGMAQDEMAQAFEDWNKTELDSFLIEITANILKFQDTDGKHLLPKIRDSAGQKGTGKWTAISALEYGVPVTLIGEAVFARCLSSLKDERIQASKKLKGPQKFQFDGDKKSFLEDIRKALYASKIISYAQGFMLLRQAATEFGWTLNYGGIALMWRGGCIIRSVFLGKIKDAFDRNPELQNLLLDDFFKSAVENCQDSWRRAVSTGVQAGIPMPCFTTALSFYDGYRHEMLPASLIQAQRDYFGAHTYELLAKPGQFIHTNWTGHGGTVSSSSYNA
Chain of NAD(+) hydrolase SARM1 (Homo sapiens) (Q6SZW1 whole entry, looked up, the tested form may be a part): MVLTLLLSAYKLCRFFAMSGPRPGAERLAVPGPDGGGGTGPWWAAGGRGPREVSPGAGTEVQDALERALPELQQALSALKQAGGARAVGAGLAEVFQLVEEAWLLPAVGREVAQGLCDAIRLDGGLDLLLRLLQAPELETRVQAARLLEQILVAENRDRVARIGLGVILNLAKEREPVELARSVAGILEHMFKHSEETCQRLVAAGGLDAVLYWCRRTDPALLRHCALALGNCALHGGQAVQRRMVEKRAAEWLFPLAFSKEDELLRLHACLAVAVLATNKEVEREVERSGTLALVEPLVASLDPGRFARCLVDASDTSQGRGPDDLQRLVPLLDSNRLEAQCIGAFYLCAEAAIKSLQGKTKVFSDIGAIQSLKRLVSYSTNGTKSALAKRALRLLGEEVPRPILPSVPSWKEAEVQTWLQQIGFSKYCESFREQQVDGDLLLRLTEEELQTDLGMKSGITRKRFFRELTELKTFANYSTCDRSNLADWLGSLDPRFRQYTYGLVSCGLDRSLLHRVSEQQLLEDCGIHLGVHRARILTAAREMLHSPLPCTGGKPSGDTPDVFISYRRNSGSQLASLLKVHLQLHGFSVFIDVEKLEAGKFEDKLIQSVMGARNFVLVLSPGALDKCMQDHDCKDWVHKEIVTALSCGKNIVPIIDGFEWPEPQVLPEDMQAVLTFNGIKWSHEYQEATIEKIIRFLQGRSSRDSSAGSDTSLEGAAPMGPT

With `CN(C)CCN(Cc1cccs1)c1ccccn1`, the inhibition (as a rule, the drop in the measured response relative to a control, in per cent) is 23.7% in assay [1] and 15.9% (inactive) in assay [11]. In assay [2], the score amounted to 1.21. This molecule returned a rescue above control in [3] of -13.2. Further, the cytochrome c release ratio in [4] was 0.66. This molecule also returned an inhibition of aggregation in [5] of 81.4%. In [6], the glutamate uptake change was -6.5%. For the same molecule, in [7], the inclusion score came out at 2. Also, in assay [8], the aggregation suppression score was found to be 1.19. Further, the period change in [9] was 0.21 h (inactive). Moreover, the survival in assay [10] was 13.8 (inactive). Further, in assay [12], the red/green cell ratio (normalised) was 1.12 (inactive). In addition, the normalised cell number in assay [12] (setting [20]) is 1.1; in assay [12] (setting [21]), 1.22. Further, the fold change in [13] (setting [22]) is 1.16 (inactive) and 0.855 (inactive) and 0.861 (inactive); in assay [13] (setting [23]), 0.908 and 1.23 and 2.97. Further, the cell count is 11200 and 8440 and 11600 in assay [13] (setting [24]); 9630 and 9870 and 13500 in assay [13] (setting [25]). In assay [14], the outcome was inactive. Moreover, the z-score in assay [15] (setting [26]) was 0.365 (inactive); in assay [15] (setting [27]) it was -0.164; in assay [18], 0.215 (inactive). Moreover, the remaining NAD in assay [16] was 10 nM (inactive). Besides, the luciferase signal in assay [17] was 36 AU (inactive).
With `CN1C2CCC1CC(OC(=O)C(CO)c1ccccc1)C2` (stereo not drawn), the inhibition was -7.62% in assay [1] and -2.64% (inactive) in assay [11]. This molecule registered a score in [2] of 1.48. Further, the rescue above control in [3] was -4.85. Further, the cytochrome c release ratio in [4] is 1.14. In assay [5], this molecule gave an inhibition of aggregation of 83.1%. In assay [6], the glutamate uptake change came out at 7.04%. The molecule also came in with an inclusion score in assay [7] of 2. The aggregation suppression score in [8] amounted to 1.57. Also, the period change in assay [9] was 0.005 hour (inactive) and 0.075 hour (inactive). Further, the survival in [10] was 7.25 (inactive). Also, the red/green cell ratio (normalised) in assay [12] is 1.05 (inactive). The normalised cell number came out at 0.95 in [12] (setting [20]) and 1 in [12] (setting [21]). In addition, the result in assay [14] was inactive. Further, the z-score in assay [15] (setting [26]) was -0.14 (inactive); in [15] (setting [27]) it was -0.261; in assay [18], 0.025 (inactive) and 0.13 (inactive).
For the molecule `Nc1ccc(S(=O)(=O)Nc2ncccn2)cc1`, the inhibition in assay [1] is -24.3%; in assay [11], 5.23% (inactive). This molecule returned a score in assay [2] of 0.99. In addition, the rescue above control in assay [3] is -2.17. Moreover, the cytochrome c release ratio in assay [4] was determined as 1.47. The inhibition of aggregation in [5] was found to be 53.9%. The glutamate uptake change in assay [6] was -2.67%. This molecule displayed an inclusion score in assay [7] of 2. In assay [8], this molecule showed an aggregation suppression score of 0.995. Further, in assay [10], the survival is 31.2 (inactive). The red/green cell ratio (normalised) in assay [12] was 1.41 (inactive). Besides, the normalised cell number amounted to 0.84 in [12] (setting [20]) and 1.19 in assay [12] (setting [21]). Moreover, the z-score in assay [15] (setting [26]) was -0.222 (inactive) and 0.26 (inactive) and -0.566 (inactive); in assay [15] (setting [27]), 0.689 and 0.071 and -1.27; in [18], -0.065 (inactive). For the same molecule, the remaining NAD in assay [16] is 10 nM (inactive). For the same molecule, in [17], the luciferase signal is 40 AU (inactive).
Take `O=C(/C=C/c1ccc(O)c(O)c1)OCCc1ccccc1`: the period change in assay [9] was 0.335 h (inactive). In assay [11], the inhibition was 14% (inactive). In assay [12], the red/green cell ratio (normalised) was 0.72 (inactive). Further, the values for the normalised cell number in assay [12] (setting [20]) and in [12] (setting [21]) were 1.3 and 0.94, respectively. For the same molecule, the fold change in assay [13] (setting [22]) was 1.03 (inactive) and 1.01 (inactive) and 1.12 (inactive). Moreover, in assay [14], the molecule was classed as inactive. Also, in [17], the luciferase signal is 56 AU (inactive). In addition, the z-score in assay [18] was -1.37 (inactive) and -0.615 (inactive).
In the case of `O=C(CCc1ccc(O)cc1)c1c(O)cc(O)cc1O[C@@H]1O[C@H](CO)[C@@H](O)[C@H](O)[C@H]1O`, the parasite load remaining in [19] was 28.4% (inactive). Besides, the viability (in general, a read-out of living cells in per cent, often relative to untreated cells) in [19] stood at 69.5%. The inhibition in [11] was 5.05% (inactive). In addition, the red/green cell ratio (normalised) in assay [12] is 1 (inactive). The normalised cell number in assay [12] (setting [20]) and in assay [12] (setting [21]) was 0.89 in each case. Further, the fold change in [13] (setting [22]) was 0.867 (inactive); in assay [13] (setting [23]), 1.41. In addition, the cell count in [13] (setting [24]) was determined as 9120; in assay [13] (setting [25]) it was 10500. For the same molecule, the z-score in assay [15] (setting [26]) was -0.633 (inactive); in assay [15] (setting [27]), -1.43; in assay [18], -0.075 (inactive). In assay [17], the luciferase signal was 28 AU (inactive).

Source of the values: PubChem BioAssay.
